This is an account of results in PubChem BioAssay (EPA / NIEHS).

Structures are written as SMILES. Results filed as inconclusive are left out. Activity calls are given as the source filed them. The calls were made as follows: active = hit-call score of the fitted dose curve at least 0.9, where 1 is the maximum; inconclusive = response in the unintended direction; inactive = score below 0.9.

Chain of PGR (gene 5241) (P06401 whole entry, looked up): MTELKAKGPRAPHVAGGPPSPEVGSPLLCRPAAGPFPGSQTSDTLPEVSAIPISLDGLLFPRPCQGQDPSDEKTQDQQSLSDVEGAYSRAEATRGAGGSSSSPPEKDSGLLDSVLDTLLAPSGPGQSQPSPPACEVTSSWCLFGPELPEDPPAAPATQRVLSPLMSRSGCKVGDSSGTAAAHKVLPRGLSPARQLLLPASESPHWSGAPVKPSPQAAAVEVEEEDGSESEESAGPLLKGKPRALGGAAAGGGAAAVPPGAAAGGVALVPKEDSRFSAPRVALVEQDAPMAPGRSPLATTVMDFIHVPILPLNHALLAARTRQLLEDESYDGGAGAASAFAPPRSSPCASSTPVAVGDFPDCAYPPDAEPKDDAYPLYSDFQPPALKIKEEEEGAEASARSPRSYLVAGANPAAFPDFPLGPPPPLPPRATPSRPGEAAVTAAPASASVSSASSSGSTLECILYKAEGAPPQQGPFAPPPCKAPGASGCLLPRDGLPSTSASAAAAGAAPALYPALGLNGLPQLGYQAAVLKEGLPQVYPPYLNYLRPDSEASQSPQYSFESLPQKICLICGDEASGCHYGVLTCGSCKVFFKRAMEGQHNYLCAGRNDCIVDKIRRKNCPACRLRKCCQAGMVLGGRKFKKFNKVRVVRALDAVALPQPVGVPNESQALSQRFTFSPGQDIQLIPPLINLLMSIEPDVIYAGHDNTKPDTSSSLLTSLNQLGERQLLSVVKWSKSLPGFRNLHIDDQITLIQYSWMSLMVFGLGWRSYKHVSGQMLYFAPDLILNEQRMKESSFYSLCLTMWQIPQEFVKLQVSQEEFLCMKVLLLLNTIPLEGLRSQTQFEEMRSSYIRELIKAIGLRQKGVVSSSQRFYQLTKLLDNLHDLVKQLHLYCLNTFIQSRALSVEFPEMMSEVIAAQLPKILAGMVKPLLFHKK

One assay deals with PGR (gene 5241) (UniProt P06401). As to the kind of experiment: TOX21_PR_BLA_Followup_Agonist_ratio: Tox21 HEK293 Progesterone Receptor (PR) Agonism Beta-lactamase Follow-Up Assay, Ratio (AID 2283933). The method, then:
TOX21_PR_BLA_Followup is a secondary assay for specificity for the TOX21_PR_BLA_Agonist assay. To differentiate true PR agonists from cytotoxic substances, this follow up assay is multiplexed with a cell viability assay. The compounds were also tested for auto fluorescence that may interfere with the biological target readout resulting in potential false positives and/or negatives. To identify the compounds that stimulate PR signaling, a PR-UAS-bla GripTite cell line i.e. PR-UAS-bla HEK293T (Invitrogen, Carlsbad, CA, USA) containing a beta-lactamase reporter gene under the control of an UAS response element was used to screen Tox21 10K compound library. The cytotoxicity of the Tox21 compound library against the PR-bla cell line was tested in parallel by measuring the cell viability using CellTiter-Glo assay in the same wells. TOX21_PR_BLA_Followup_Agonist_ratio is an assay readout measuring reporter gene via receptor activity and designed using inducible reporter (beta lactamase induction) detected with GAL4 b-lactamase reporter gene. The signal is derived from the ratio of cleaved (ch2) to uncleaved (ch1) reporter gene substrate used as the measure of target activity.Data from the assay component TOX21_PR_BLA_Followup_Agonist_ratio was analyzed into 1 assay endpoint. This assay endpoint, TOX21_PR_BLA_Followup_Agonist_ratio, was analyzed in the positive analysis fitting direction relative to DMSO as the negative control and baseline of activity. […] Furthermore, this assay endpoint can be referred to as a primary readout, because this assay has produced multiple assay endpoints where this one serves a reporter gene function. […]
Assay Protocol: PR-UAS-bla HEK 293T cells were dispensed at 3,000 cells/5 uL of assay medium containing 2% charcoal stripped FBS per well into black wall/clear-bottom 1536-well plates using a Multidrop Combi (ThermoFisher Scientific, Waltham, MA) dispenser. […] After the plates were incubated at room temperature for 2 hours, fluorescence intensity was measured by an Envision plate reader (PerkinElmer, Shelton, CT).
In the case of `C[C@H]1C[C@@H]2[C@H]([C@@H](O)C[C@@]3(C)[C@H]2CC[C@]3(O)C(=O)CO)[C@@]2(C)C=CC(=O)C=C12`, the concentration at half-maximal activity (AC50) (commonly the concentration giving half of the maximal activity seen) was 58.7 µM (active). For `CCCc1c(OCCCOc2ccc(OCC(=O)O)cc2)ccc(C(C)=O)c1O`, the result was inactive.

In the case of `O=c1cc(-c2ccccc2)oc2cc(O)cc(O)c12`, the result was inactive.

Another assay has the same target. In words: TOX21_PR_BLA_Followup_Antagonist_ratio: Tox21 HEK293 Progesterone Receptor (PR) Antagonism Beta-lactamase Follow-Up Assay, Ratio (AID 2283934). Put shortly:
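PR-UAS-bla HEK293T cells in medium with 2% charcoal-stripped FBS were treated with compounds plus 1 nM (final) promegestone (R5020) for 16 hr at 37C. LiveBLAzer B/G FRET substrate was then added for 2 h at room temperature; signal is cleaved/uncleaved substrate ratio versus DMSO.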
For the compound `O=C(Oc1ccccc1)c1ccc(O)cc1`, the outcome was inactive. `C[C@H]1C[C@H]2[C@@H]3CCC4=CC(=O)C=C[C@]4(C)[C@@]3(F)[C@@H](O)C[C@]2(C)[C@@]1(O)C(=O)COP(=O)(O)O`: the outcome was inactive. On to `C[C@]12CC[C@H]3[C@@H](CCC4=CC(=O)CC[C@@]43C)[C@@H]1CC[C@@H]2C(=O)CO`, for which the result was inactive. As to `COC(=O)C1=C(C)NC(C)=C(C(=O)OCCN(C)Cc2ccccc2)C1c1cccc([N+](=O)[O-])c1` (configuration not stated), the AC50 is 25 µM (active).

Turning to `C#C[C@]1(O)CC[C@H]2[C@@H]3CCC4=Cc5oncc5C[C@]4(C)[C@H]3CC[C@@]21C`, the AC50 was 0.0919 µM (active).

As for `CC(=O)[C@H]1CC[C@H]2[C@@H]3CC=C4C[C@@H](O)CC[C@]4(C)[C@H]3CC[C@]12C`, the outcome was inactive.

Take `C[C@H]1C[C@@H]2[C@H]([C@@H](O)C[C@@]3(C)[C@H]2CC[C@]3(O)C(=O)CO)[C@@]2(C)C=CC(=O)C=C12`: the result was inactive. `CCCc1c(OCCCOc2ccc(OCC(=O)O)cc2)ccc(C(C)=O)c1O`: the half-maximal activity concentration (AC50) is 31.5 µM (active). As to `O=c1cc(-c2ccccc2)oc2cc(O)cc(O)c12`, the AC50 was 8.76 µM (active).
